Measurements published in PubChem BioAssay.
Active and inactive are the calls of the source.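 The calls were made as follows: active = Her2 level under about 52% in both replicate screens, with viability over 70% of control (limit read from the data); inconclusive = Her2 under the limit in one screen only, or viability under 70%; inactive = Her2 level above the set limit.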

Target: Receptor tyrosine-protein kinase erbB-2 (Homo sapiens) (UniProt P04626)
Test: reducers of endogenous Her2 protein level, primary screen, SKBR3 breast tumor cells, AlphaScreen, ATP viability (AID 461);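 also: lower value means less Her2 protein in the cells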
Conditions: 18-24 h, at 10 µM, active compounds read low

Sequence of Receptor tyrosine-protein kinase erbB-2 (Homo sapiens) (P04626 whole entry, looked up): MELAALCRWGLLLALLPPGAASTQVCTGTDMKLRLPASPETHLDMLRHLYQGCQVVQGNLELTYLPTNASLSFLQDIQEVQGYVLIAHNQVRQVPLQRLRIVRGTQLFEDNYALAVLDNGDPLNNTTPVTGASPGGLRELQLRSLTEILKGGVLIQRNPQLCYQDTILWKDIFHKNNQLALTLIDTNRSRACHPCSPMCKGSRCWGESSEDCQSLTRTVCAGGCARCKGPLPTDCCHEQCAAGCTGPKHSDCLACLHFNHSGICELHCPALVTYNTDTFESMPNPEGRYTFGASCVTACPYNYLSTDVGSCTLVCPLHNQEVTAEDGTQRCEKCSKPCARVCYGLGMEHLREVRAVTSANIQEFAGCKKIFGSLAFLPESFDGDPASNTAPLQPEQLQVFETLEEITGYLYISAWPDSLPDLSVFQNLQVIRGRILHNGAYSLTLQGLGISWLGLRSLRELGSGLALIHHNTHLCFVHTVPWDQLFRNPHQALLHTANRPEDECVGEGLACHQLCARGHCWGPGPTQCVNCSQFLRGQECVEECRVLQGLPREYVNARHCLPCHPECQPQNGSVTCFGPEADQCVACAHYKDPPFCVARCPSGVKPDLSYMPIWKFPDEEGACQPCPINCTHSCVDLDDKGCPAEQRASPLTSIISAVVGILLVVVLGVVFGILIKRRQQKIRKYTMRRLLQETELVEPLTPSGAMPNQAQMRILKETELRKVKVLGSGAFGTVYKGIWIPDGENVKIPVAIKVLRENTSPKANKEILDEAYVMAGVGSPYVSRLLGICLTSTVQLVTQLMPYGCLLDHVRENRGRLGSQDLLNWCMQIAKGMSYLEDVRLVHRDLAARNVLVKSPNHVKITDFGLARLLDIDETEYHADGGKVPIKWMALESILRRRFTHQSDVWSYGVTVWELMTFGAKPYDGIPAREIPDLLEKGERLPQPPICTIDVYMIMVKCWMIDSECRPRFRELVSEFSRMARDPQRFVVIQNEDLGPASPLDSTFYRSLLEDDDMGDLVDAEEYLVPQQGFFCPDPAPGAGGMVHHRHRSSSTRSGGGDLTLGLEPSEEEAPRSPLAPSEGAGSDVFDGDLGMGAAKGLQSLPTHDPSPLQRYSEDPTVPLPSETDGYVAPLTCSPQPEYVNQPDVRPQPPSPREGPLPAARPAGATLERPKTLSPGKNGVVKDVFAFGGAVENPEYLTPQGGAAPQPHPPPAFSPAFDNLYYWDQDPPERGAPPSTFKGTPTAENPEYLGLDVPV

Structure (SMILES)	Her2 level
CCCCN=CC1=C(O)C(C(=O)OC)C(C)(C)CC1=O (stereo unspecified)	93.5% (inactive)
Cc1ccc(C)c(C(=O)CC2(O)C(=O)N(C)c3ccccc32)c1 (stereo unspecified)	113% (inactive)
CC(=O)C1=C(C)Nc2ncnn2C1c1cccc(OCc2ccccc2)c1 (stereo unspecified)	104% (inactive)
Cc1ccc(C(=O)CC2(O)C(=O)N(C)c3ccc(Br)cc32)c(C)c1 (stereo unspecified)	88.5% (inactive)
Fc1cccc(Nc2ncnc3c2cnn3-c2ccccc2)c1	70.5% (inactive)
COc1ccc(NC(=O)NCCN2C(=O)C3C4C=CC(C4)C3C2=O)cc1 (stereo unspecified)	91% (inactive)
Cc1ccc(C)c(NC(=O)CSc2nnc(-c3ccccc3)o2)c1	104% (inactive)
O=C(NCCCN1CCOCC1)c1cc(-c2ccc(O)cc2)on1	87.5% (inactive)
CCOC(=O)c1ccc(NC(=O)Cn2cc3c(n2)CCC(C)C3)cc1 (stereo unspecified)	92% (inactive)
N#C/C(C(=O)N1CCOCC1)=C1/SC=C(c2ccccc2)N1c1ccccc1	92% (inactive)
COc1ccc(C(=O)c2coc3ccc(O)c(CN4CCCCC4)c23)cc1	106% (inactive)
CCn1c(C(=O)N2CCC(C(=O)N3CCN(c4ccccn4)CC3)CC2)cc2sccc21	108% (inactive)
CCOC(=O)N1CCN(Cc2nc3c(c(=O)n(C)c(=O)n3C)n2Cc2ccccc2)CC1	106% (inactive)
CN1CCN(C(=O)c2ccc(CS(=O)(=O)c3c(Cl)cccc3Cl)o2)CC1	88.5% (inactive)
CN(C)CCCN1C(=O)c2oc3ccc(Cl)cc3c(=O)c2C1c1cccnc1 (stereo unspecified)	90.5% (inactive)
O=C(CSc1nnc2ccccn12)c1ccccc1	88% (inactive)
